Shiga inhibitor: Shiga toxin inhibition; Vero cells, Shiga toxin protein synthesis inhibition reporter; inhibition, % at 38.7 µM; 9.2% of 290,000 active; in the data active = inhibition mostly above about 28%, no sharp cut-off; inactive = mostly below about 43%; note: 0% is about no effect
NS1 function inh: blocks influenza NS1 protein function; Potency, µM (top dose mostly 46.1 µM), for the others: top-dose activity, positive = more growth; 0.4% of 270,000 active; calls by dose curve; note: potency is the fitted concentration of half-maximal effect; actives are rising curves; nearly all actives have a fitted effect of over 50% in size
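Recovery from NS1-induced slow growth read by OD600 in budding yeast switched to galactose assay medium (pH 6.0, -URA) at 1:100 dilution. Compound 23 nl per well; the matching strain lacking NS1 serves as control.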
Pf growth 96h: P. falciparum growth inhibition at 96 hours | P. falciparum luciferase reporter growth, 96 h | Potency, µM (doses to about 28.7 µM), for inactives: top-dose activity change, negative = inhibition, hits mostly inhibitors | 6.9% of 320,000 active | AID 504834; note: potency is the fitted concentration of half-maximal effect; % is set by controls: 0 for no effect and ±100 for the full control effect
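Infected RBCs, 2% Hct / 0.05% parasitemia final; luciferase-reporter P. falciparum; cpd 96 h, 37 C, 5% CO2; luciferase detection reagent; luminescence.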
Pf growth 48h: P. falciparum growth inhibition at 48 hours (one generation); 5.9% of 310,000 active; P. falciparum luciferase growth in erythrocytes, 48 h; Potency, µM (top dose mostly 28.7 µM), for inactives: at the highest dose activity change, negative = inhibition, usual class: inhibitors; note: potency is the fitted concentration of half-maximal effect; % is set by controls: 0 for no effect and ±100 for the full control effect
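In quantitative HTS format, infected erythrocytes bearing luciferase-reporter parasites were treated for a single generation at 37 C. Luminescence after adding detection reagent served as the growth measure.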
Cycloheximide cs: counter-screen for Shiga toxin inhibitors: cycloheximide protein synthesis inhibition; cell reporter, cycloheximide protein synthesis inhibition counterscreen; 12% of 300,000 active; max response, %; in the data active = max response mostly above about 13%, no sharp cut-off; inactive = mostly below about 14%; note: read at 38.3 µM for the half of the compounds with a filed dose; 0% is about no effect
Sm TGR inh: blocks Schistosoma mansoni thioredoxin glutathione reductase; Q962Y6; purified TGR, DTNB reduction, TNB absorbance 405 nm; Potency, µM (doses to about 114 µM), for the others: top-dose activity change, negative = inhibition, actives largely listed as inhibitors; 3% of 360,000 active; AID 485364; note: potency is the fitted concentration of half-maximal effect; % is set by controls: 0 for no effect and ±100 for the full control effect; nearly all actives have a fitted effect of over 60% in size
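First, TGR (20 nM dispensed) and NADPH were mixed with compound. Second, a 15 min room-temperature incubation followed. Third, further NADPH and then DTNB were added to start the reaction. Finally, TNB absorbance was monitored kinetically.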
Numbers without * were called inactive; [ ] = remark or other dose. Hits are enriched below; roughly 21% of the tested compounds scored in any of these assays. Unless noted, calls come from the whole dose curve; as a rule, active = well fitted curve in the direction sought with a large enough effect; inconclusive = small, poorly fitted or top-dose-only effect, or another doubt; inactive = no such curve, though single readings can be large; an effect the other way counts as inactive or inconclusive.

Results for CC(O)C(=O)N/N=C/c1ccccc1C(=O)O (centres undefined) ?
Shiga inhibitor: 11; NS1 function inh: 5%; Pf growth 96h: 45%; Pf growth 48h: 100%; Cycloheximide cs: 10; Sm TGR inh: 1%

How did Cc1ccccc1CNC(=O)C(=O)NCC(c1ccc2c(c1)OCO2)N1CCOCC1 (centres undefined) do in these assays?
Sm TGR inh: 0%

Results for COc1cc(C(C(=O)NC(C)(C)C)N(C(=O)CNC(=O)c2cccs2)c2cccnc2)cc(OC)c1OC (centres undefined) ?
Shiga inhibitor: 2; NS1 function inh: 3%; Pf growth 96h: -20%; Pf growth 48h: -7%; Cycloheximide cs: -2; Sm TGR inh: 7%

What do the screens show for `CCCOc1ccc(CC(=O)NCC2(c3ccccc3)CCOCC2)cc1OC`?
Shiga inhibitor: -13; NS1 function inh: 0%; Pf growth 96h: 68%; Pf growth 48h: -8%; Cycloheximide cs: -4; Sm TGR inh: 6%

How did C#CCOCCOCCOCCNc1nc(N2CCN(C(=O)Cn3cc(CCCN=C(N)N)nn3)CC2)nc(N2CCN(C(=O)[C@H](C)n3cc(CCCN=C(N)N)nn3)CC2)n1 do in these assays?
Shiga inhibitor: -5; NS1 function inh: 26%; Pf growth 96h: inconclusive; Pf growth 48h: inconclusive; Cycloheximide cs: 1; Sm TGR inh: -19%

How did CCOC(=O)CN(C(=O)COc1nc(-c2ccccc2)cc(C)c1C#N)c1ccc(C)cc1 do in these assays?
Shiga inhibitor: 14; NS1 function inh: 0%; Pf growth 96h: 5.9µM*; Pf growth 48h: 13µM*; Cycloheximide cs: -2; Sm TGR inh: -1%

Results for O=C(Nc1ccc(CN2CCCCC2)cc1)Nc1ccccc1Cl ?
Shiga inhibitor: 53*; NS1 function inh: -6%; Pf growth 96h: 0%; Pf growth 48h: inconclusive; Cycloheximide cs: 32*; Sm TGR inh: 0%

How did CCN1C/C(=N\S(=O)(=O)/N=C2\CN(CC)C(=O)N2CC)N(CC)C1=O do in these assays?
Shiga inhibitor: -6; NS1 function inh: 0%; Pf growth 96h: 33%; Pf growth 48h: 43%; Cycloheximide cs: -3; Sm TGR inh: 1%

What do the screens show for `CC(C)N1C(=O)c2ccccc2C1C(=O)NC1CCCCCC1` (centres undefined)?
Shiga inhibitor: 3; NS1 function inh: inconclusive; Pf growth 96h: 0.74µM*; Pf growth 48h: -15%; Cycloheximide cs: 4; Sm TGR inh: -2%

What do the screens show for `Cc1cc(C)n2nc(SC(C)C(=O)Nc3ccc(Cl)cn3)nc2n1` (centres undefined)?
Shiga inhibitor: 18; Pf growth 96h: 65%; Pf growth 48h: 20%; Cycloheximide cs: -4; Sm TGR inh: -3%

How did CCOc1cc(/C=N\NC(=O)c2ccc(NC(=O)C(C)(C)C)cc2)ccc1OC(=O)c1cccc(C)c1 do in these assays?
Shiga inhibitor: -20; NS1 function inh: 11%; Pf growth 96h: inconclusive; Pf growth 48h: inconclusive; Cycloheximide cs: -1; Sm TGR inh: 11%

Results for COc1ccc(/C=N/Nc2nc(Nc3ccccc3)nc(N3CCCCC3)n2)c(OC)c1 ?
Shiga inhibitor: 21; NS1 function inh: inconclusive; Pf growth 96h: -104%; Pf growth 48h: inconclusive; Cycloheximide cs: -1; Sm TGR inh: -4%

Results for CC(=O)Nc1cccc2c1C(=O)N(c1ccc(OC(C)=O)cc1)C2=O ?
Shiga inhibitor: 11; NS1 function inh: -2%; Pf growth 96h: 2.6µM*; Pf growth 48h: 4%; Cycloheximide cs: 3

How did COc1ccc2c(c1)c1nc3ccccc3nc1n2Cc1ccc(OC(C)C)c(OC)c1 do in these assays?
Shiga inhibitor: -7; NS1 function inh: 1%; Pf growth 96h: inconclusive; Pf growth 48h: 12µM*; Cycloheximide cs: -4; Sm TGR inh: 6%

Results for Cc1ccc2c(C)c(C(=O)N3CCN(Cc4ccccn4)CC3)oc2c1C ?
Shiga inhibitor: 18; NS1 function inh: -11%; Pf growth 96h: inconclusive; Pf growth 48h: -8%; Cycloheximide cs: 17*; Sm TGR inh: -28%

What do the screens show for `COc1cccc2nc(-c3cccs3)nc(NN3C(=O)C=C(C)C3=O)c12`?
Shiga inhibitor: 32; Cycloheximide cs: 26

How did C[C@@](N)(Cc1c[nH]c2ccccc12)C(=O)O do in these assays?
NS1 function inh: -7%

How did Cc1ccccc1C(=O)Nc1nc2nc(C)c(C)c(=O)n2[nH]1 do in these assays?
Sm TGR inh: 1%

What do the screens show for `COc1ccc(OC)c(S(=O)(=O)NCC(c2ccco2)S(=O)(=O)c2ccccc2)c1` (centres undefined)?
Pf growth 96h: -19%; Pf growth 48h: -5%; Sm TGR inh: 0.32µM*

How did Cc1cc(=S)cc(C)n1CCCn1ccnc1 do in these assays?
Shiga inhibitor: -9; NS1 function inh: 1%; Pf growth 96h: -2%; Pf growth 48h: 3%; Cycloheximide cs: -4; Sm TGR inh: 11µM*

Results for Cc1c(C(=O)N(C)C)sc2c1c(=O)n(-c1ccc(F)cc1)c(=O)n2Cc1ccccc1C#N ?
Sm TGR inh: 9%

What do the screens show for `S=C(NCC1CCCO1)Nc1ccccc1` (centres undefined)?
Shiga inhibitor: 6; NS1 function inh: 5%; Pf growth 96h: 43%; Pf growth 48h: 43%; Cycloheximide cs: 1; Sm TGR inh: -23%

Results for CN(c1ccc(OCC(=O)OCC(=O)c2c(N)n(C)c(=O)n(C)c2=O)cc1)S(=O)(=O)c1ccc2ccccc2c1 ?
Shiga inhibitor: -5; Pf growth 96h: 35%; Pf growth 48h: -9%; Cycloheximide cs: 2; Sm TGR inh: -8%

How did c1ccc(CSc2ccc(-c3ccc4c(c3)OCO4)nn2)cc1 do in these assays?
Shiga inhibitor: 38; NS1 function inh: -17%; Pf growth 96h: 162%; Pf growth 48h: 24%; Cycloheximide cs: 27*; Sm TGR inh: 2%

How did COc1ccccc1NC(=O)Nc1cccc(NC(C)=O)c1 do in these assays?
Shiga inhibitor: 1; NS1 function inh: -6%; Pf growth 96h: 0%; Pf growth 48h: -2%; Cycloheximide cs: 1; Sm TGR inh: 14%

How did CCOc1cc(NC(=S)NCC2CCCO2)c(OCC)cc1NC(=O)c1cccc(C)c1 (centres undefined) do in these assays?
Shiga inhibitor: -9; NS1 function inh: 16%; Pf growth 96h: 12µM*; Pf growth 48h: inconclusive; Cycloheximide cs: -3; Sm TGR inh: -10%

What do the screens show for `CCN(CC)S(=O)(=O)c1ccc(N2CCCCC2)c(C(=O)Nc2ccccc2N2CCOCC2)c1`?
Shiga inhibitor: -15; NS1 function inh: 5%; Pf growth 96h: 4.1µM*; Cycloheximide cs: -3; Sm TGR inh: -7%

How did CCc1ccc2nc3nc(C)cc(C)c3c(N)c2c1 do in these assays?
Shiga inhibitor: 91*; NS1 function inh: 1%; Pf growth 96h: 1.7µM*; Pf growth 48h: inconclusive; Cycloheximide cs: 20*; Sm TGR inh: 3%

Results for NC(=O)COC(=O)c1ccccc1OCc1ccccc1Cl ?
Shiga inhibitor: -4; Pf growth 96h: -1%; Pf growth 48h: -12%; Cycloheximide cs: -1; Sm TGR inh: -4%

How did O=C(N/N=C/c1ccc(N2CCOCC2)cc1)C1COc2ccccc2O1 (centres undefined) do in these assays?
Shiga inhibitor: -5; NS1 function inh: -13%; Pf growth 96h: 24%; Pf growth 48h: -1%; Cycloheximide cs: 15; Sm TGR inh: 5%

How did COc1ccccc1CN1CCCC(N2CCN(c3ccccc3OC)CC2)C1 (centres undefined) do in these assays?
Shiga inhibitor: -5; NS1 function inh: 14%; Pf growth 96h: 4.7µM*; Pf growth 48h: -7%; Cycloheximide cs: -3; Sm TGR inh: -13%

Results for CCCn1c(-c2ccccc2)nc2c(=O)n(C)c(=O)[nH]c21 ?
Shiga inhibitor: -19; NS1 function inh: 3%; Pf growth 96h: 19%; Pf growth 48h: 74%; Cycloheximide cs: -4; Sm TGR inh: 12%

How did O=C(CN1CCN(C(C(=O)Nc2ccc(Cl)cc2C(F)(F)F)c2ccccc2)CC1)NC1CC1 (centres undefined) do in these assays?
Pf growth 96h: 4.1µM*; Pf growth 48h: 3.3µM*; Sm TGR inh: -11%

Source: PubChem (National Center for Advancing Translational Sciences (NCATS))
